Test results reported in PubChem BioAssay AID1445 (SRMLSC, 2008).
Out of some 220,000 compounds screened, about 910 (0.41%) were called active. Many of the other results were omitted from the sample, so actives are more common in it than they were. Potency and affinity values are given separately. Unmarked numbers belong to inactive results.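 The calls were made as follows: active = primary inhibition above the hit cutoff, then over 50% inhibition at one or more dose response concentrations (cut at about 23% in these data, passing the limit was not always enough); inconclusive = conflicting primary data, or primary hits not chosen for dose response; inactive = low primary inhibition, or under 50% at every dose.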

Molecular target: Aminopeptidase N (Plasmodium falciparum (isolate 3D7)) (UniProt O96935)
Sequence (O96935 whole entry, looked up): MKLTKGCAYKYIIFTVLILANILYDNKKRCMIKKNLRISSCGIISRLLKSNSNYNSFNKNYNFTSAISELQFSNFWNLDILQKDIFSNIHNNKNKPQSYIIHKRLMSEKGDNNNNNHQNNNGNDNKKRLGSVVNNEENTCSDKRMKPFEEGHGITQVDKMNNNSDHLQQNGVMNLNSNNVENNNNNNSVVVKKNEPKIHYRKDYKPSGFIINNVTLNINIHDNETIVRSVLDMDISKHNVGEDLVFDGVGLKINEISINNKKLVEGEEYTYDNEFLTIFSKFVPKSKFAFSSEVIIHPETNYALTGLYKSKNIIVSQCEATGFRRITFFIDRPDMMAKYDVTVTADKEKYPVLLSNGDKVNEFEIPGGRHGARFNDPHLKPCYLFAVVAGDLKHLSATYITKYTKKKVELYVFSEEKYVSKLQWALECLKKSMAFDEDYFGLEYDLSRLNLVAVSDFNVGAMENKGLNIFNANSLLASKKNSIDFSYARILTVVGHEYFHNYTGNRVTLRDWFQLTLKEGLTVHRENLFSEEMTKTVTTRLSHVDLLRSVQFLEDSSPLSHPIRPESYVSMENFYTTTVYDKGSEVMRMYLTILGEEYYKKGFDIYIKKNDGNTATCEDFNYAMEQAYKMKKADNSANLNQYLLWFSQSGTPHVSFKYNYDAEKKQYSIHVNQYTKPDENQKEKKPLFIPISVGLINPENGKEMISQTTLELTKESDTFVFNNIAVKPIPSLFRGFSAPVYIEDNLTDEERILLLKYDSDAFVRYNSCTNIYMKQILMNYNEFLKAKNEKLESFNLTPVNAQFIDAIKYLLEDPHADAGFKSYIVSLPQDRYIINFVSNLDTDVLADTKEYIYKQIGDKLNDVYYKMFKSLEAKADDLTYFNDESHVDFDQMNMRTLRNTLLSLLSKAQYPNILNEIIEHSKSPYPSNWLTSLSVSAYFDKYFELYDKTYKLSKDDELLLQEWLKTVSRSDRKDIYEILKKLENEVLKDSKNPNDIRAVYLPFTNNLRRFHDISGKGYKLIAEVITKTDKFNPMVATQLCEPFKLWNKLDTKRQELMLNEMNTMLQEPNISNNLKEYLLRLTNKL
Experiment: P. falciparum M1AAP inhibitors, biochemical, fluorogenic H-Leu-NHMec substrate, 1536-well (AID 1445);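 also: plate controls were DMSO full reaction for no effect and no enzyme background for full effect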
Conditions: recombinant M1AAP, H-Leu-NHMec fluorogenic kinetic assay; at 30 µM, active compounds read high unless noted

In order of falling inhibition:
1. O=C(O)CC1S/C(=N/N=C/c2ccc(-c3ccc(Cl)cc3[N+](=O)[O-])o2)NC1=O (stereo unspecified)  20.8%
2. COc1ccc(NS(=O)(=O)c2cccc(-c3nnc4n3CCCCC4)c2)cc1  20%
3. CCSC1=NSC2=NC(=O)/C(=C\c3coc4ccccc4c3=O)C(=N)N12  19.9%
4. CC(C)CSC1=NSC2=NC(=O)/C(=C\c3coc4ccccc4c3=O)C(=N)N12  19.5%
5. O=c1cc(/N=C/c2coc3cc(Br)ccc3c2=O)[nH]c(=S)[nH]1  18.8%
6. O=C(N/N=C/c1ccc(-c2ccc([N+](=O)[O-])cc2)o1)C(O)c1ccccc1 (stereo unspecified)  18.2%
7. COc1ccccc1-n1c(C)cc(/C=C2/C(=N)N3C(=NC2=O)SN=C3S(C)(=O)=O)c1C  17.9%
8. COC(=O)c1cc(C(=O)OC)cc(N2C(=O)CC(NNC(=O)c3ccccc3Br)C2=O)c1 (stereo unspecified)  17.2%
9. Cc1ccc(C)n1NC(=O)c1ccc(O)cc1  17%
10. Nc1ccnn1Cc1ccc(Br)s1  14.7%
11. Cc1cc(/C=C2/C(=N)N3C(=NC2=O)SN=C3S(C)(=O)=O)c(C)n1-c1ccc(F)cc1  14.2%
12. O=C(O)c1ccc(N/N=C/c2ccc(-c3cccc(Cl)c3)o2)cc1  13.1%
13. N#C/C(=N\Nc1ccccc1Cl)C(=O)c1ccccc1  12.7%
14. COc1ccc(C(=O)/C(C#N)=N/Nc2cccc([N+](=O)[O-])c2)cc1  12.4%
15. Cc1ccc(C)c2[nH]c(=O)c(CN(Cc3ccco3)S(=O)(=O)c3ccc4c(c3)OCCO4)cc12  11.6%
16. COc1ccc(NC(=S)NCc2ccccn2)cc1OC  10.7%
17. COc1ccc(N=Cc2cc(Cc3ccccc3Cl)cc([N+](=O)[O-])c2O)cc1OC  10.4%
18. Brc1c(CSc2nncn2-c2ccccc2)nc2ncccn12  9.69%
19. CCCn1nc(C(=O)NCc2ccc3c(c2)OCO3)c2ccccc2c1=O  9.46%
20. Cc1ccc(C(=O)N/N=C\c2ccc(-c3ccc([N+](=O)[O-])cc3)o2)cn1  9.19%
21. CN(C)C(=O)c1c([N+](=O)[O-])c(C(C)(C)C)nn1C  9.14%
22. COc1ccc(C2c3ccc(O)cc3Oc3ncn(CCCO)c(=N)c32)cc1 (stereo unspecified)  8.86%
23. COc1cccc(C(=O)/C(C#N)=N/Nc2cccc(-c3ccnc(C)n3)c2)c1  8.84%
24. Cc1cc(/C=C2/C(=N)N3C(=NC2=O)SN=C3S(C)(=O)=O)c(C)n1-c1ccccc1F  8.82%
25. O=C(NN=C1CCN(Cc2ccccc2)CC1)c1ccccc1O  8.75%
26. COc1cc(-c2nc3ccc4ccccc4c3c3c2CCC3)ccc1O  8.66%
27. O=C(Nc1cccc2oc(=O)ccc12)c1ccc([N+](=O)[O-])cc1[N+](=O)[O-]  8.2%
28. O=C(COC(=O)c1ccc(NS(=O)(=O)c2cccs2)cc1O)Nc1nc2ccccc2s1  8.12%
29. CCCC1=[N+](CC(=O)c2ccccc2)CCn2c(C)ccc21  8.08%
30. NC(=O)CSc1nnc(-c2cccs2)n1Cc1ccco1  8.05%
31. C/C=C\C(=O)Nc1cccc(C2=NOC3(C2)C[C@@H](C(N)=O)N(C(=O)c2ccccc2)C3)c1 (stereo partly specified)  7.63%
32. COc1cccc(Cn2cnc3c(NS(=O)(=O)c4ccc(Cl)cc4)c(C)c(C)cc32)c1  7.11%
33. O=C(Nc1ccc(S(=O)(=O)NCc2ccco2)cc1)c1ccncc1  6.85%
34. COC(=O)CP(=O)(c1ccccc1)c1ccccc1  6.71%
35. CC(=O)/C=C(\C)N=Nc1c(O)[nH]c2ccccc12  6.61%
36. CCCC1=[N+](CC(C)=O)CCn2c(C)ccc21  6.47%
37. O=C(CN1C(=O)/C(=C/c2ccccc2)SC1=S)NNC(=O)c1ccccc1O  6.33%
38. Cc1ccc(-c2nc(CN3CCN(c4cnccn4)CC3)c(C)o2)o1  5.52%
39. O=C(NNC(=O)c1ccccc1O)c1ccco1  5.04%
40. O=C(Oc1ccccc1N1C(=O)C2CCCCC2C1=O)c1ccccc1F (stereo unspecified)  4.73%
41. COc1ccc(NC(=O)C2CCN(S(C)(=O)=O)CC2)cc1Cl  4.6%
42. C/C(=N\NC(=O)c1ccccc1)c1cccc(Br)c1  4.52%
43. O=c1cnnc(N/N=C/c2ccc3c(c2)OCO3)[nH]1  4.09%
44. CCOc1ccc2ncc(S(=O)(=O)c3ccccc3)c(N3CCN(c4ccc(OC)cc4)CC3)c2c1  3.98%
45. COc1ccc(C(=O)/C(C#N)=N/Nc2ccc([N+](=O)[O-])cc2)cc1  3.64%
46. CNC(=S)N/N=C/c1ccc(-c2ccc(Cl)c([N+](=O)[O-])c2)o1  3.04%
47. CCOC(Cn1c(SCc2cc(C(C)=O)ccc2OC)nc2ccccc2c1=O)OCC  2.96%
48. CCN1C(=O)C2(C(C(=O)c3cc4ccccc4o3)=C(O)C(=O)N2CCCN2CCOCC2)c2ccccc21 (stereo unspecified)  2.91%
49. NC(=O)N/N=C/c1ccc(-c2ccc([N+](=O)[O-])cc2)o1  2.91%
50. O=C1C2CC=C(Cl)CC2C(=O)N1CCN1CCOCC1 (stereo unspecified)  2.4%
51. O=C(N/N=C/c1ccc(-c2cccc([N+](=O)[O-])c2)o1)c1ccc([N+](=O)[O-])cc1  2.39%
52. COCCn1c(SCc2cc(C(C)=O)ccc2OC)nc2cc(Cl)ccc2c1=O  2.27%
53. O=[N+]([O-])c1ccc(-c2ccc(/C=N/O)o2)cc1  2.25%
54. COc1ccc(C2CC(c3ccc4ccccc4c3)=NN2C(=O)COC(=O)C2CCC(=O)N2)cc1 (stereo unspecified)  2.25%
55. CCOc1ccccc1NC(=S)N1CCCc2ccccc21  2.13%
56. CCCCN1CNC(=S)N(CCc2ccccc2)C1  2.11%
57. CCOC(=O)NC(=O)/C(C#N)=N\Nc1cccc(Cl)c1  1.92%
58. COc1cc(C)nc(N2CCCC(C(=O)Nc3cccc(Cl)c3Cl)C2)n1 (stereo unspecified)  1.36%
59. COCCn1c(=NC(C)=O)sc2cc([N+](=O)[O-])ccc21  1.15%
60. COC(=O)CCC(=O)NNC(=O)Cc1ccccc1  1.14%
61. Cc1ccc(NC(=O)CN2C(=O)c3ccccc3C2=O)nc1  1.04%
62. CNC(=O)Nc1cccc(-c2ccnc(C)n2)c1  0.72%
63. COCCNC(=O)COc1ncnc2ccc(Br)cc12  0.71%
64. CCOC(=O)C1CCCN(C(=O)c2cc(-c3ccc(F)cc3)nc3ccccc23)C1 (stereo unspecified)  0.66%
65. Cc1ccc(-n2c(-c3ccco3)n[nH]c2=S)cc1  0.43%
66. COc1ccc(C(=O)COc2ccc(F)cc2)c(O)c1C  0.41%
67. COc1ccc(C(=O)C2CCCN(C(=O)c3cc(C(C)C)no3)C2)cc1F (stereo unspecified)  0.4%
68. O=C(Nc1ccccc1[N+](=O)[O-])c1cc2ccccc2nc1Cl  0.38%
69. CCN(C(=O)CSc1n[nH]c(-c2cccs2)n1)C1CCS(=O)(=O)C1 (stereo unspecified)  -0.17%
70. Cc1ccc(S(=O)(=O)N(C)C)cc1NC(=O)COC(=O)c1sc2cc(Cl)ccc2c1Cl  -0.59%
71. NC(=S)N/N=C/c1ccc(-c2ccc([N+](=O)[O-])cc2)o1  -0.83%
72. FC(F)(F)c1cccc(OCCN2CCN(Cc3ccccc3)CC2)c1  -0.96%
73. O=C(CCCN1C(=O)S/C(=C\c2ccccc2)C1=O)NNC(=O)c1ccccc1O  -1.57%
74. COC(=O)c1ccc(N(C(=O)CNC(=O)c2ccco2)C(C(=O)NC2CCCC2)c2ccco2)cc1 (stereo unspecified)  -1.68%
75. N/C(=N\OC(=O)CCn1cccc(C(F)(F)F)c1=O)c1ccc(Cl)cc1  -1.85%
76. CCOc1ccc(CCNC(=O)Cc2nn[nH]n2)cc1OCC  -2.11%
77. Cc1cc(Cl)ccc1OCC(=O)OC(C)C(=O)NC(N)=O (stereo unspecified)  -2.23%
78. Cc1nc(-c2cccc(S(=O)(=O)N3CC(C)OC(C)C3)c2)cs1 (stereo unspecified)  -2.63%
79. COc1ccccc1NS(=O)(=O)c1ccc(O)c(C(=O)OCC(=O)Nc2ccccc2F)c1  -2.66%
80. O=C(COC(=O)c1ccccc1NC(=O)c1ccco1)NCc1ccc2c(c1)OCO2  -2.79%
81. Cn1c(SCC(=O)N(Cc2ccccc2)C(C)(C)C)nc2ccccc21  -3.33%
82. O=C1CCCN1CCC1CCCCN1Cc1nc(-c2cnccn2)no1 (stereo unspecified)  -4.06%
83. O=C(NC(Cc1ccccc1)C(=O)O)c1ccc(S(=O)(=O)N2CCOCC2)cc1 (stereo unspecified)  -4.36%
84. CCn1cc(C(=O)O)c(=O)c2cc(F)c(N/N=C/c3ccccc3[N+](=O)[O-])cc21  -4.53%
85. Cc1ccc(-c2nc(SCC(=O)NCCN3C(=O)CSC3=O)[nH]c2-c2ccc(C)cc2)cc1  -5.28%
86. COC(=O)/C(C#N)=C/c1ccc(-c2ccc(S(N)(=O)=O)cc2)o1  -5.9%
87. CC(C)CSC1=NSC2=NC(=O)/C(=C\c3ccccc3)C(=N)N12  -10%
88. O=C(N/N=C/c1ccc(-c2cccc([N+](=O)[O-])c2)o1)c1ccccc1O  -18.1%

In the case of `N#C/C(=N\Nc1cccc(Cl)c1)C(=O)c1ccccc1`, the inhibition was 23.3% (active).
In the case of `CCCC1=[N+](CC)CCn2c(C)ccc21`, the inhibition was 47.2% (active).
For `COC(=O)CCP(=O)(O)Cc1ccccc1CP(=O)(O)CCC(=O)OC`, the inhibition was 25.9% (active).
